D2 ag-1 = agonists of human D2 dopamine receptor | P14416 | HEK293 T-REx D2 cells, calcium flux agonist mode | activation, % at 2 µM | hit rate 0.53% among 340,000 | AID 485358;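 active = activation over 3 SD above normal in the single-dose calcium agonist read, cut at about 30% in these data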; note: 0% is about no effect
Target sequence (P14416 whole entry, looked up): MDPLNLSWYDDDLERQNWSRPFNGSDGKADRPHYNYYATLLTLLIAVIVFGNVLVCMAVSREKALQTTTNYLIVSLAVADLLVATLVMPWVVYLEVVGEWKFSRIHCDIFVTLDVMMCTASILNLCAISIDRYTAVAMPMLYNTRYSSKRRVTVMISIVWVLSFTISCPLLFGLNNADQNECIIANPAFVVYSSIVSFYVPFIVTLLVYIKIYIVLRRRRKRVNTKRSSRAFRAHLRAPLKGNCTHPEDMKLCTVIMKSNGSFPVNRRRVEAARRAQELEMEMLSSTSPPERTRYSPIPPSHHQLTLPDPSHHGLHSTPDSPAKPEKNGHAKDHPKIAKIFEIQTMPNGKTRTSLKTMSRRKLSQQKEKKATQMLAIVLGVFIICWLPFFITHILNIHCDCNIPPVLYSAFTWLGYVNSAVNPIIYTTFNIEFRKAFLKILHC
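Agonism is scored from calcium flux in a force-coupled, inducible HEK293 cell line expressing D2, read kinetically for 180 s after compound addition against dopamine controls.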
D2 PAM-1 = positive allosteric modulators of human D2 dopamine receptor; HEK293 T-REx D2, calcium flux, EC20 dopamine potentiation; potentiation, % at 10 µM; hit rate 0.34% among 340,000;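 active = potentiation over 3 SD above the plate norm, cut at about 30% in these data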; note: 0% is about no effect
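Using a no-wash calcium dye in inducible, force-coupled HEK293 Trex cells expressing D2, we tracked fluorescence each second for 180 s after compound, then for 180 s after EC20 dopamine to detect augmented signalling.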
D2 ag-2 = human D2 receptor agonism in beta-arrestin assay | hit rate 0.084% among 360,000 | P14416 | activation, % (concentration not given with the values) | DiscoveRx PathHunter D2 beta-arrestin, luminescence, 90 min; 100% = 57 uM dopamine signal | AID 624465; in the data active = activation above about 40%; inconclusive = between about 15% and that limit
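Agonist mode: compounds alone added to overnight-plated D2 PathHunter cells for 90 min at 37 C, with 57 uM final dopamine (EC100) defining full response. Beta-arrestin recruitment detected by chemiluminescent reagent, read after 1 h at ambient temperature.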
D2 antag = D2 dopamine receptor (human) antagonism; AID 485344; hit rate 2% among 340,000; inhibition, % at 10 µM; P14416; HEK293 TREx D2 cells, calcium flux, dopamine EC80; in the data active = inhibition above about 30%; inactive = below that, where a call was filed; note: 0% is about no effect
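Inhibition of EC80 dopamine-driven calcium flux, recorded kinetically, defines activity here; cells are a tetracycline-induced HEK293 T-REx line expressing force-coupled D2.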
D2 PAM-2 = potentiates the human D2 dopamine receptor allosterically; P14416; DiscoveRx D2 beta-arrestin cells, luminescence, 90 min; 100% = 57 uM dopamine signal; potentiation, % (no concentration beside the values); hit rate 0.23% among 360,000; AID 624464; in the data active = potentiation above about 50%; inconclusive = mostly about 30% to 49%
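PathHunter D2 cells, attached overnight at 37 deg C, received compound in DMSO plus dopamine at EC20 (50 nM final) for 90 min at 37 deg C. Beta-arrestin recruitment was read as luminescence after 1 h with detection reagent at ambient temperature.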
The depositor's hits bear a star; ? = inconclusive; nt = no result shown. The list is not random: actives were taken first. Their share in the collection is about 2.4%.

SMILES	D2 ag-1	D2 PAM-1	D2 ag-2	D2 antag	D2 PAM-2
O=C(CC1Nc2ccccc2NC1=O)NC1CCCCC1 (configuration not stated)	0	-2	-1	1	-4
COC(=O)c1ccc(C(=O)NC(=S)Nc2nc3c(s2)CCCC3)cc1	nt	nt	-1	nt	10
CCNC(=S)NC1CC2CCCC(C1)N2Cc1ccc(C)cc1 (configuration not stated)	1	-20	-3	82*	-76
CCN(C(C)=O)c1cnc(C=NNC(N)=S)c2ccccc12	nt	nt	?	nt	57*
N#Cc1nc(COc2ccccc2Cl)oc1NCc1cccnc1	-1	4	1	40*	4
Cc1cccc(N2CC(c3nc4ccccc4n3CCC3CCCCC3)CC2=O)c1 (configuration not stated)	nt	14	nt	nt	nt
COCCCNC(=O)Cn1c(=O)n(-c2cccc(C)c2)c(=O)c2c1c1cc(C)ccc1n2C	0	14	nt	nt	nt
CC1CCN(c2c([N+](=O)[O-])nn(-c3ccc4c(c3)OCCO4)[n+]2[O-])CC1	0	1	10	-2	75*
Cc1nn(CC(=O)Nc2ccc(Br)cc2F)c(=O)c2cccn12	0	-6	-4	47*	2
CC1CCC2(CC1)NC(=O)N(CC(=O)Nc1sc3c(c1C(N)=O)CCC3)C2=O (configuration not stated)	1	-1	5	38*	-8
N/C(=N\OS(=O)(=O)c1ccc(Cl)cc1)c1ccncc1	1	0	?	1	67*
COC(=O)/C(=C/c1ccccc1)NC(=O)c1ccco1	0	2	-1	39*	-2
CCN(CC)S(=O)(=O)c1cc(C(=O)OCC(=O)NC2CCCc3ccccc32)ccc1C (configuration not stated)	0	4	-3	37*	-17
Cc1ccc(-c2nc(CS(=O)CC(=O)NCCN(CC(C)C)CC(C)C)c(C)o2)cc1 (configuration not stated)	-1	106*	-1	1	-4
O=C(COc1ccccc1Cl)N(Cc1ccco1)Cc1ccco1	0	-2	nt	nt	nt
CCCSc1nnc(Sc2nnnn2-c2ccccc2)s1	-2	2	-2	44*	-12
CC1CCN(C(=O)c2c(NC(=O)c3ccccc3F)sc3c2CCC(C(C)(C)C)C3)CC1 (configuration not stated)	1	-8	nt	nt	nt
CN1C(=O)c2ccc(NC(=O)c3c(C(=O)O)cccc3[N+](=O)[O-])cc2C1=O	0	17	-5	34*	-11
NNC(=O)CN1C(c2ccccc2)=Nc2ccc(Br)cc2C1c1ccccc1 (configuration not stated)	0	-32	-6	81*	-17
COC(=O)c1ccc(NC(=O)c2cn(-c3ccccc3)nc2-c2ccncc2)cc1	0	-19	4	91*	-13
Cc1ccc(S(=O)(=O)N(C)Cc2nc(-c3ccccc3)oc2C)cc1	0	-7	nt	nt	nt
Fc1ccc(NC(=S)NC2CC3CCCC(C2)N3Cc2cccs2)cc1 (configuration not stated)	0	-13	-4	15	-23
Cc1ccc(-n2ncc(C#N)c2/N=C/N2CCN(C)CC2)cc1	0	-26	-3	37*	-45
Cc1ccc(NS(=O)(=O)c2ccc3c(c2)N(C)C(=O)CC(=O)N3C)cc1Cl	-1	-9	nt	nt	nt
Cc1cc(C)c2c(CC(=O)Nc3nnc(C(C)C)s3)coc2c1	0	-6	nt	nt	nt
SMILES	D2 ag-1	D2 PAM-1	D2 ag-2	D2 antag	D2 PAM-2
COc1cccc(NC(=O)Cn2c(=O)c3cccn3c3ccc(F)cc32)c1	1	4	nt	nt	nt
CCCOc1cc(C)c(Cl)cc1S(=O)(=O)N(CC)CC	-1	3	-5	7	-22
CCc1ccc(Sc2cc(C(=O)NCCCN3CCC(C)CC3)c3ccccc3n2)cc1	0	-18	nt	nt	nt
CCCCCCCCC(=O)N/N=C(\C)c1ccc(O)cc1O	-1	-28	-1	49*	-23
COc1ccccc1Nc1nc(N)nc(CN2CCCCCC2)n1	-1	-6	0	-23	-12
Cc1csc(SC(C)C(=O)Nc2ccc(Cl)cn2)n1 (configuration not stated)	-1	-17	-4	43*	-16
COc1ccc(-c2nc3scc(CCNS(=O)(=O)c4ccc(Oc5ccccc5)cc4)n3n2)cc1OC	0	3	nt	nt	nt
CC(Cc1ccccc1)NC(=O)C1(c2ccccc2)CCOCC1 (configuration not stated)	0	-1	-2	9	-9
Cc1nn(C)c2ncc(C(=O)c3ccccc3O)cc12	0	13	-1	48*	5
O=C(Nc1ncccn1)c1ccc([N+](=O)[O-])cc1	nt	nt	-2	nt	-15
